± gives the standard deviation of the averaged measurements.
What was measured:
Test in all cases: promoter activity interaction Z-score (Lux/OD deviation from empty-vector control); higher = stronger promoter induction by the compound
[1] = test system: E. coli BW25113 acrABp lux reporter
In short: (§1)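 OD600 and luminescence of E. coli BW25113 reporter cultures (40 µl LB Lennox, 384-well plates, 37°C) were measured every 30 min for 12 h. Integration ran over 0–8 h for wild type or 1–9 h for deletion strains, and wells with growth below 10% of the median were dropped. The score is the Z-transformed residual of growth-normalised luminescence fitted against a control.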

[2] = test system: E. coli BW25113 marRABp lux reporter
In short: as §1

[3] = test system: E. coli BW25113 micFp lux reporter
In short: as §1

[4] = test system: E. coli BW25113 ompFp lux reporter
In short: as §1

[5] = test system: E. coli BW25113 robp lux reporter
In short: as §1

[6] = test system: E. coli BW25113 soxSp lux reporter
In short: as §1

[7] = test system: E. coli BW25113 tolCp lux reporter
In short: as §1

[8] = 11.4 µg/ml, genetic background: wild type
[9] = 11.4 µg/ml, genetic background: ΔmarA
[10] = 11.4 µg/ml, genetic background: Δrob
[11] = 11.4 µg/ml, genetic background: ΔsoxS
[12] = 22.8 µg/ml, genetic background: wild type
[13] = 22.8 µg/ml, genetic background: ΔmarA
[14] = 22.8 µg/ml, genetic background: Δrob
[15] = 22.8 µg/ml, genetic background: ΔsoxS
[16] = 45.5 µg/ml, genetic background: wild type
[17] = 45.5 µg/ml, genetic background: ΔmarA
[18] = 45.5 µg/ml, genetic background: Δrob
[19] = 45.5 µg/ml, genetic background: ΔsoxS
[20] = 91.1 µg/ml, genetic background: wild type
[21] = 91.1 µg/ml, genetic background: ΔmarA
[22] = 91.1 µg/ml, genetic background: Δrob
[23] = 91.1 µg/ml, genetic background: ΔsoxS

Cn1c(=O)[nH]c2[nH]c(=O)[nH]c2c1=O [1-Methyluric acid]
promoter activity interaction Z-score [1, 8]: -0.104 ± 0.078 | promoter activity interaction Z-score [1, 9]: 0.564 ± 0.66 | promoter activity interaction Z-score [1, 10]: -0.212 ± 0.12 | promoter activity interaction Z-score [1, 11]: 0.297 ± 0.53 | promoter activity interaction Z-score [1, 12]: 0.00584 ± 0.0026 | promoter activity interaction Z-score [1, 13]: 0.938 ± 0.94 | promoter activity interaction Z-score [1, 14]: -0.286 ± 0.35 | promoter activity interaction Z-score [1, 15]: 0.0572 ± 0.41 | promoter activity interaction Z-score [1, 16]: -0.247 ± 0.3 | promoter activity interaction Z-score [1, 17]: -0.354 ± 0.38 | promoter activity interaction Z-score [1, 18]: -0.533 ± 0.26 | promoter activity interaction Z-score [1, 19]: 0.207 ± 0.88 | promoter activity interaction Z-score [1, 20]: -0.104 ± 0.14 | promoter activity interaction Z-score [1, 21]: 0.464 ± 0.1 | promoter activity interaction Z-score [1, 22]: -0.246 ± 0.046 | promoter activity interaction Z-score [1, 23]: 0.186 ± 0.74 | promoter activity interaction Z-score [2, 8]: 0.0849 ± 0.054 | promoter activity interaction Z-score [2, 9]: -0.0996 ± 0.1 | promoter activity interaction Z-score [2, 10]: -0.0237 ± 0.035 | promoter activity interaction Z-score [2, 11]: -0.145 ± 0.068 | promoter activity interaction Z-score [2, 12]: -0.0689 ± 0.41 | promoter activity interaction Z-score [2, 13]: -0.0515 ± 0.28 | promoter activity interaction Z-score [2, 14]: -0.217 ± 0.19 | promoter activity interaction Z-score [2, 15]: -0.242 ± 0.1 | promoter activity interaction Z-score [2, 16]: -0.206 ± 0.59 | promoter activity interaction Z-score [2, 17]: -0.417 ± 0.023 | promoter activity interaction Z-score [2, 18]: -0.419 ± 0.29 | promoter activity interaction Z-score [2, 19]: -0.415 ± 0.043 | promoter activity interaction Z-score [2, 20]: -0.367 ± 0.052 | promoter activity interaction Z-score [2, 21]: 0.16 ± 0.19 | promoter activity interaction Z-score [2, 22]: -0.423 ± 0.058 | promoter activity interaction Z-score [2, 23]: -0.211 ± 0.17 | promoter activity interaction Z-score [3, 8]: -0.0236 ± 0.39 | promoter activity interaction Z-score [3, 9]: 0.118 ± 0.021 | promoter activity interaction Z-score [3, 10]: 0.0501 ± 0.18 | promoter activity interaction Z-score [3, 11]: 0.153 ± 0.11 | promoter activity interaction Z-score [3, 12]: 0.0921 ± 0.34 | promoter activity interaction Z-score [3, 13]: 0.0777 ± 0.13 | promoter activity interaction Z-score [3, 14]: 0.162 ± 0.1 | promoter activity interaction Z-score [3, 15]: -0.0599 ± 0.019 | promoter activity interaction Z-score [3, 16]: -0.0797 ± 0.0059 | promoter activity interaction Z-score [3, 17]: 0.0715 ± 0.14 | promoter activity interaction Z-score [3, 18]: -0.119 ± 0.051 | promoter activity interaction Z-score [3, 19]: 0.323 ± 0.18 | promoter activity interaction Z-score [3, 20]: -0.191 ± 0.057 | promoter activity interaction Z-score [3, 21]: 0.0296 ± 0.15 | promoter activity interaction Z-score [3, 22]: -0.0667 ± 0.089 | promoter activity interaction Z-score [3, 23]: 0.409 ± 0.52 | promoter activity interaction Z-score [4, 8]: 0.326 ± 0.31 | promoter activity interaction Z-score [4, 9]: 0.693 ± 0.12 | promoter activity interaction Z-score [4, 10]: 0.46 ± 0.48 | promoter activity interaction Z-score [4, 11]: 0.431 ± 0.45 | promoter activity interaction Z-score [4, 12]: 0.321 ± 0.41 | promoter activity interaction Z-score [4, 13]: 0.558 ± 0.49 | promoter activity interaction Z-score [4, 14]: 0.739 ± 0.54 | promoter activity interaction Z-score [4, 15]: 0.326 ± 0.25 | promoter activity interaction Z-score [4, 16]: -0.32 ± 0.069 | promoter activity interaction Z-score [4, 17]: 0.0147 ± 0.41 | promoter activity interaction Z-score [4, 18]: -1.23 ± 0.62 | promoter activity interaction Z-score [4, 19]: -0.438 ± 0.48 | promoter activity interaction Z-score [4, 20]: 0.135 ± 0.01 | promoter activity interaction Z-score [4, 21]: 0.619 ± 0.048 | promoter activity interaction Z-score [4, 22]: -0.101 ± 0.29 | promoter activity interaction Z-score [4, 23]: 0.374 ± 1.1 | promoter activity interaction Z-score [5, 8]: -0.269 ± 0.61 | promoter activity interaction Z-score [5, 9]: 0.351 ± 0.24 | promoter activity interaction Z-score [5, 10]: 0.112 ± 0.039 | promoter activity interaction Z-score [5, 11]: 0.0211 ± 0.46 | promoter activity interaction Z-score [5, 12]: 0.161 ± 0.081 | promoter activity interaction Z-score [5, 13]: 0.493 ± 0.4 | promoter activity interaction Z-score [5, 14]: 0.0711 ± 0.33 | promoter activity interaction Z-score [5, 15]: -0.912 ± 0.1 | promoter activity interaction Z-score [5, 16]: -0.286 ± 0.13 | promoter activity interaction Z-score [5, 17]: -0.426 ± 0.29 | promoter activity interaction Z-score [5, 18]: -1.18 ± 0.44 | promoter activity interaction Z-score [5, 19]: -0.966 ± 0.2 | promoter activity interaction Z-score [5, 20]: 0.057 ± 0.46 | promoter activity interaction Z-score [5, 21]: 0.0892 ± 0.25 | promoter activity interaction Z-score [5, 22]: -0.403 ± 0.09 | promoter activity interaction Z-score [5, 23]: -0.691 ± 0.56 | promoter activity interaction Z-score [6, 8]: 0.261 ± 0.1 | promoter activity interaction Z-score [6, 9]: 0.522 ± 0.037 | promoter activity interaction Z-score [6, 10]: 0.347 ± 0.19 | promoter activity interaction Z-score [6, 11]: 0.264 ± 0.44 | promoter activity interaction Z-score [6, 12]: 0.256 ± 0.0038 | promoter activity interaction Z-score [6, 13]: 0.598 ± 0.099 | promoter activity interaction Z-score [6, 14]: 0.475 ± 0.19 | promoter activity interaction Z-score [6, 15]: 0.221 ± 0.36 | promoter activity interaction Z-score [6, 16]: 0.22 ± 0.037 | promoter activity interaction Z-score [6, 17]: 0.334 ± 0.14 | promoter activity interaction Z-score [6, 18]: 0.132 ± 0.069 | promoter activity interaction Z-score [6, 19]: -0.0814 ± 0.51 | promoter activity interaction Z-score [6, 20]: 0.104 ± 0.3 | promoter activity interaction Z-score [6, 21]: 0.366 ± 0.082 | promoter activity interaction Z-score [6, 22]: 0.122 ± 0.097 | promoter activity interaction Z-score [6, 23]: 0.0852 ± 0.84 | promoter activity interaction Z-score [7, 8]: -0.101 ± 0.82 | promoter activity interaction Z-score [7, 9]: 0.236 ± 0.64 | promoter activity interaction Z-score [7, 10]: 0.123 ± 0.14 | promoter activity interaction Z-score [7, 11]: 0.273 ± 0.67 | promoter activity interaction Z-score [7, 12]: 0.46 ± 0.55 | promoter activity interaction Z-score [7, 13]: 0.0925 ± 0.54 | promoter activity interaction Z-score [7, 14]: 1.34 ± 1.4 | promoter activity interaction Z-score [7, 15]: -0.689 ± 1 | promoter activity interaction Z-score [7, 16]: 0.324 ± 0.25 | promoter activity interaction Z-score [7, 17]: 0.169 ± 0.61 | promoter activity interaction Z-score [7, 18]: -0.992 ± 0.65 | promoter activity interaction Z-score [7, 19]: 0.413 ± 0.89 | promoter activity interaction Z-score [7, 20]: 0.769 ± 0.93 | promoter activity interaction Z-score [7, 21]: 0.232 ± 0.41 | promoter activity interaction Z-score [7, 22]: 0.664 ± 0.066 | promoter activity interaction Z-score [7, 23]: 0.553 ± 0.38

— the supplement of paper PMC12282887
